Data taken from ChEMBL document CHEMBL4513216, “Probing the Open Global Health Chemical Diversity Library for Multistage-Active Starting Points for Next-Generation Antimalarials” (ACS Infect Dis, 2020).
In all, about 69,000 compounds went through this assay and about 8,600 (12%) showed an effect of 50% or more. The sample holds strong results, similar compounds and a random draw of the others, so the mix is not that of the screen.

system: Plasmodium berghei; experiment: Screen against P. berghei liver stage (PbLuc), transformed with Luciferase, at 10uM; assay type: functional, HepG2; settings: tested at 10 uM

Compound	INHIBITION [%]
COc1ccccc1C1(CNCc2ccc(C#N)cc2)CCOCC1	29.6
Cc1cc(-c2cnc(NCc3cccnc3)nc2C(C)(C)C)on1	83.6
Cc1nccc(C2(C)CCCNC2)n1 (stereo unspecified)	40.4
c1csc(CN2CCC3(CCCN(c4nncs4)C3)C2)n1 (stereo unspecified)	-79.8
NC(=O)c1cc(C2CCCN(CCc3ccc4c(c3)CCO4)C2)n[nH]1 (stereo unspecified)	74.3
Cn1nccc1C(=O)NC(C)(C)c1noc(C(C)(C)C)n1	12.7
CC(Cc1cccc(Cl)c1)NC(=O)NCc1ncnn1C (stereo unspecified)	64.3
CC(Cn1cc(Br)cn1)C(=O)Nc1ccc(Cl)cn1 (stereo unspecified)	56
NC(=O)c1cc(C2CCCN(C(=O)CCc3cccs3)C2)n[nH]1 (stereo unspecified)	17.5
COc1cc(CNCc2c(C)nn(CC(C)C)c2N(C)C)ccn1	77.1
Cc1cc2c(=O)n3c(nc2s1)CCN(C(=O)c1cn(C)nc1C)CC3	14.7
CC(C)NC(=O)N1C[C@@H](F)[C@@H](OCc2nc3ccccc3o2)C1	58.5
Cn1cnc2c1CCN(Cc1nc(Cc3ccccc3)no1)C2	52.7
CCN1CC2(CCC1=O)CCN(Cc1nncn1C)CC2	17
CCn1cc2c(n1)CN(S(=O)(=O)c1cccnc1)CC2COC (stereo unspecified)	8.85
COC(=O)CCNC(=O)c1cccc(C(=O)N(C)c2ccccc2)c1	43.4
Cc1cc(Nc2ncccn2)nc(C2CCCN(CCO)C2)n1 (stereo unspecified)	-3.94
Cc1oc(C(=O)O)cc1S(=O)(=O)Nc1cccc(Cl)c1F	-46.2
CC(C)CC(=O)N1CC(=O)c2sc(Nc3ccc(C#N)cc3)nc2C1	79.7
CCc1nc(CN2CCCC2c2c(C)nn(C)c2OC)no1 (stereo unspecified)	33.8
Cn1cc(C2CCCN2C(=O)c2ccc(Br)o2)cn1 (stereo unspecified)	12.2
CC(C)c1ccc(CC(=O)N2CCCC3(CN(C)C(=O)O3)C2)cc1 (stereo unspecified)	24.3

Compound	INHIBITION [%]
COc1cc(C(C)=O)ccc1OCCNCc1ccco1	5.67
CC(=O)N1C[C@@H](c2ccsc2)[C@@H]2CN(CC3CCCCC3)CC[C@@H]21	30.8
Cc1ccc(-c2noc(C3CCN3C(=O)c3cc[nH]n3)n2)s1 (stereo unspecified)	85
Cc1noc(C)c1C(C)C(=O)N1CCCN(C)c2ccc(Cl)cc21 (stereo unspecified)	33.1
Cc1[nH]c2cc(C3CCCCN3C(=O)C3CC3)nn2c(=O)c1C (stereo unspecified)	-3.02
O=C(CNC1CCc2ncnn2C1)N(Cc1cccs1)C1CC1 (stereo unspecified)	27.7
CC1CN(C)c2ccccc2N(C(=O)c2c[nH]c(C(C)C)n2)C1 (stereo unspecified)	29.6
c1cc(CNCc2ccnc(N3CCCC3)c2)c2c(c1)OCCO2	44.4
CCc1nc(CN2CCCC(Nc3ncnc4ccsc34)C2)no1 (stereo unspecified)	88.5
Cc1cc(C)n(CC2CCN(CC(O)COc3ccccc3)CC2)n1 (stereo unspecified)	26.8
c1cnc(N2CCO[C@H]3[C@H](OCc4cccnc4)CC[C@@H]32)nc1	21.5
CCNc1ncc(C(=O)NCC2OCCc3ccccc32)cn1 (stereo unspecified)	41.5
CC(=O)c1c(O)n(C)c2ccc(C)cc12	-10.5
CC(C)(C)C(O)CN1CCN(C(=O)COCC2CC2)CC1 (stereo unspecified)	10.6
NC(=O)NC(=O)CNC1(c2ccc(Cl)cc2)CCC1	-24.2
CC(C)Cc1noc(CN(C)c2cc(C(C)C)nc3ccnn23)n1	23.5
CC(=O)c1ccc(S(=O)(=O)N2CCOC(Cn3ccnc3)C2)cc1 (stereo unspecified)	30.4
COc1ccc(C2=CN=C(C(F)(F)F)CC2N)cc1 (stereo unspecified)	-0.371
Fc1ccc2c(c1)C1(CCNCC1)CC2NC1CC1 (stereo unspecified)	95.5
O=C(NCCCNc1ccc(C(F)(F)F)cn1)c1ccc(F)cc1	67.3
CN(C)c1ccc(C2CC(=O)Nc3c2cnn3Cc2ccco2)cc1 (stereo unspecified)	1.45
N#Cc1ccc(CN(CCF)Cc2cccc(F)c2)cc1	37.9

Compound	INHIBITION [%]
CS(=O)(=O)CCCNCc1c(Cl)cccc1N1CCCC1	26.4
Cc1ncncc1C(=O)N1CCC(O)(CN(C)Cc2ccc(F)cc2)C1 (stereo unspecified)	6.32
O=C(c1ncccn1)N1C[C@H]2CCC[C@@]2(COc2ccccn2)C1	-15.1
CCN1CCCC1CNCc1cc2ccccc2[nH]c1=O (stereo unspecified)	-61.5
Cc1nc(C)n(CC2CCCN(Cc3cccc(F)c3F)C2)n1 (stereo unspecified)	31.2
CC(=O)NCc1nnc2n1CCN(c1ncnc3c(C)csc13)CC2	24.7
O=C(CN1CC(c2nc(-c3cccs3)no2)C1)NCC1CCCO1 (stereo unspecified)	32.1
Cc1n[nH]c2c1C(c1ccncc1)SCC(=O)N2 (stereo unspecified)	23.5
Cc1nc(CN2CCC23CCN(C(=O)c2ccco2)CC3)cs1	60.2
O=C(O)c1cccc(CN2CCC(c3ccnc4ccnn34)CC2)c1	28
O=C(CC1CC1)N1CCC2(CC(=O)N(c3cccc(F)c3)C2)C1 (stereo unspecified)	-40.5
Cc1cnn(Cc2cccc(OCC(N)=O)c2)c1	40.7
CC1(C)Cc2ccccc2-c2nc(NCCCO)[nH]c(=O)c21	45.8
CCc1nc(C2CCCN2Cc2ncc(C)c(OC)c2C)no1 (stereo unspecified)	11.4
c1cc(CNCc2cccc3c2OCCO3)cc(Cn2cncn2)c1	-8.41
Cc1nnc(C(C)N2CCc3[nH]c4ccc(Cl)cc4c3C2)o1 (stereo unspecified)	61.3
CN1CC(C(=O)NCCc2ccc3c(c2)OCO3)CC1=O (stereo unspecified)	20
Cc1ccc(C(=O)Nc2nc(C)no2)cc1	23.7
c1cnc(N2CCOC3(CCCN(c4cnccn4)C3)C2)nc1 (stereo unspecified)	-13.7
Cc1nn(C)c(N2CCOCC2)c1CNCc1ccccc1CO	-25.9
CN1CCN(S(=O)(=O)c2ccc(C(=O)N3CC[C@@H](O)C3)cc2)CC1=O	1.41
CN(c1cccnn1)C1CCN(C(=O)c2n[nH]c3c2CCC3)CC1	-16.7

Compound	INHIBITION [%]
CCc1nc(C2CCCN(C(=O)c3ccc4[nH]cnc4c3)C2)no1 (stereo unspecified)	5.7
O=C(CN1C=Nc2ccccc2S1(=O)=O)NCc1ccccc1	7.27
Cc1ncccc1CNCC1COC2(CCCCC2)O1 (stereo unspecified)	74.9
CCOCC(=O)N1CCCn2c(CN3CCCCC3)nnc2C1	-1.15
COc1ccc(C(=O)N2C[C@@H](O)[C@H](NCCc3ncccc3C)C2)cc1	-15.3
NCc1cc(-c2ccccc2)n2nccc2n1	41.2
COCCN1CCC2(COCCN(C(=O)Cc3cccs3)C2)C1 (stereo unspecified)	-58.7
Cc1ccccc1CCNC(=O)C1CC(=O)N(CC(F)(F)F)C1 (stereo unspecified)	55.5
COc1ncc(CN(CCCN2CCOCC2)Cc2ccc(C)o2)cn1	30.4
Cc1ccc(S(=O)(=O)NC2CNC(=O)C2)cc1C (stereo unspecified)	38.5
Cc1noc(C)c1CN1CCc2ncnc(-c3ccoc3)c2CC1	68.4
CCN(CC)C(=O)CCn1ncc2c(Cl)cccc21	-4.74
CCNc1nnc(SC(C(=O)NCc2cccnc2)C(C)C)s1 (stereo unspecified)	-7.98
CC(=O)N1CCCN(C(=O)NC(C)Cn2ccnc2)CC1 (stereo unspecified)	24.2
O=C(NCc1ccco1)[C@H]1C[C@@H]2CCN(c3ncccn3)C[C@H]2O1	9.51
COc1cc(-c2nccn2C(C)CCn2cccn2)cc2c1OCO2 (stereo unspecified)	51.3
COc1cccc(CN2CCCC2c2cccc(F)c2)c1OC (stereo unspecified)	1.45
Cc1ccsc1CN1C[C@@H]2COC[C@]2(COCC(=O)N(C)C)C1	-4.32
O=C(CC1CC1)N[C@@H]1CN(Cc2ccoc2)C[C@@H]2CCCO[C@@H]21	3.25
O=C(NCCCO)Nc1cnc2cc(Cl)ccc2c1O	54.4
CC(C)c1noc(CCCC(=O)N2CCC(Cc3cccnc3)CC2)n1	27.1
COc1c[nH]c(C(=O)N2CCN(c3cccc(Cl)c3)CC2)cc1=O	38.8

Compound	INHIBITION [%]
CC(=O)N(C)CC(=O)Nc1cnc(-n2ccnc2C)nc1	95.9
Cc1noc([C@@H]2C[C@H]3CN(C(=O)C4CCN(C)CC4)C[C@H]3O2)n1	28.7
CCc1cccc(N2CCC(NC(=O)c3ccco3)CC2)c1	91.4
Cc1nc(COC[C@@H]2CCC[C@@]23CNCCO3)cs1	48.9
CCc1nc(CN2CCN(C(=O)c3cc(C)no3)CC2)cs1	-35.7
CCN(CC)C(=O)NCCc1ccn(-c2ccccc2)n1	7.67
O=C(NCCSC1CCCC1)c1cnccn1	4.41
Cc1cc(-c2cnc(C(C)C)nc2CN(C)C(=O)c2ccccn2)on1	30.4
CN1CCC2(CC1)CN(C(=O)c1cccnc1)Cc1ccccc12	33.4
CCn1c(CNC(=O)Nc2nc(C)c(C)o2)nc2ccccc21	44.8
CSc1nccc(N2CCC(NCc3ccc4c(c3)OCO4)CC2)n1	57.4
O=C(c1cnc2ccccc2c1)N1CCC2(CCN2c2ncccn2)C1 (stereo unspecified)	-78.5
COCCNC(=O)NC1(c2nc(-c3ccncc3)no2)CCCCC1	56.3
OCCN1CCN(Cc2coc(-c3cccc(F)c3)n2)CC1	48.4
Cc1nn(C)cc1CN1CCc2nc(-c3cccnc3)nc(O)c2C1	38.8
COCCNC(=O)c1cc(C2CC2)nc2onc(C3CCNC3)c12 (stereo unspecified)	25.1
CCc1nc(C2CCCN(C(=O)c3ccc(F)cc3)C2)no1 (stereo unspecified)	27.4
CCc1oc2ccc(NS(C)(=O)=O)cc2c1C(=O)OC	12.8
